Measurements reported in the supplement of paper PMC10849652.
Of roughly 7,900 targets only a part is listed; those with a hit were picked by preference. About 0.6% of all pairs of compound and target were hits. Unmarked numbers belong to inactive results.

Experiments:
Experiment in all cases: log2 fold change, soluble protein after heating vs DMSO (PISA); higher = thermal stabilisation; K562 cells, 10 uM, 30 min; active = over 0.2 and 3.5 SD of the protein, either way, in both replicates (recomputed)
[1] = compound: CC[C@@H]1C(=O)N(C)c2cnc(Nc3ccc(C(=O)NC4CCN(C)CC4)cc3OC)nc2N1C1CCCC1
Method in brief: (§1)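 For each measurement, 10 μM compound was applied for 30 min to K562 cells at 2×10^6 cells/mL. Aliquots were heated for 3 min across 48°C-58°C, pooled, and extracted in PBS with 0.5% NP-40 at 4°C; the supernatant after 21,000xg for 90 min was soluble protein. This was quantified by TMTpro 16plex LC-MS/MS with channel sums equalised, and thermal stability was reported relative to control samples from duplicates, on a log2 fold-change scale.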

volasertib = compound: CC[C@@H]1C(=O)N(C)c2cnc(Nc3ccc(C(=O)N[C@H]4CC[C@H](N5CCN(CC6CC6)CC5)CC4)cc3OC)nc2N1C(C)C [volasertib]
Method in brief: as §1

[2] = compound: CC[C@H](C)N1C=C(C2=C(C=C(C=C21)C3=CN=C(C=C3)N4CCNCC4)C(=O)NCC5=C(C=C(NC5=O)C)C)C
Method in brief: as §1

epoxomicin = compound: CC[C@H](C)[C@@H](C(=O)N[C@@H]([C@@H](C)O)C(=O)N[C@@H](CC(C)C)C(=O)[C@]1(CO1)C)NC(=O)[C@H]([C@@H](C)CC)N(C)C(=O)C [epoxomicin]
Method in brief: as §1

[3] = compound: CCn1c(C(=O)N(C2CC2)C2CC2)cc2c3c(ncn3C)c(Nc3cc(C)n(C)n3)nc21
Method in brief: as §1

[4] = compound: CCn1cc(-c2ccnc3[nH]c(-c4cccc(CN(C)C)c4)cc23)c(-c2ccc(NC(=O)N(C)C)cc2)n1
Method in brief: as §1

[5] = compound: CN(C)CC(=O)Nc1ccc2[nH]c(=O)c3ccccc3c2c1
Method in brief: as §1

rosiglitazone = compound: CN(CCOC1=CC=C(C=C1)C[C@H]2C(=O)NC(=O)S2)C3=CC=CC=N3 (racemic) [rosiglitazone]
Method in brief: as §1

[6] = compound: CN1C2=C(C3=C1C(=O)N(N=C3)CC4=CC(=CC=C4)N)SC(=C2)S(=O)C
Method in brief: as §1

[7] = compound: CN1CCC(CNc2ccc3ncc(-c4cccc(OC(F)(F)F)c4)n3n2)CC1
Method in brief: as §1

saracatinib = compound: CN1CCN(CCOc2cc(OC3CCOCC3)c3c(Nc4c(Cl)ccc5c4OCO5)ncnc3c2)CC1 [saracatinib]
Method in brief: as §1

sotrastaurin = compound: CN1CCN(c2nc(C3=C(c4c[nH]c5ccccc45)C(=O)NC3=O)c3ccccc3n2)CC1 [sotrastaurin]
Method in brief: as §1

alvocidib = compound: CN1CC[C@H](c2c(O)cc(O)c3c(=O)cc(-c4ccccc4Cl)oc23)[C@H](O)C1 [alvocidib]
Method in brief: as §1

Tubastatin A = compound: CN1CCc2c(c3ccccc3n2Cc2ccc(C(=O)NO)cc2)C1 [Tubastatin A]
Method in brief: as §1

[8] = compound: CNC(=O)C1=CC=CC=C1NC2=NC(=NC=C2Cl)NC3=C(C=C(C=C3)N4CCOCC4)OC
Method in brief: as §1

defactinib = compound: CNC(=O)c1ccc(Nc2ncc(C(F)(F)F)c(NCc3nccnc3N(C)S(C)(=O)=O)n2)cc1 [defactinib]
Method in brief: as §1

rucaparib = compound: CNCc1ccc(-c2[nH]c3cc(F)cc4c3c2CCNC4=O)cc1 [rucaparib]
Method in brief: as §1

[9] = compound: CNc1nc(-c2ccc3c(N)n[nH]c3c2)cc(N2C[C@@H](C(=O)NC3CCCCC3)CC[C@H]2C)n1
Method in brief: as §1

encorafenib = compound: COC(=O)N[C@@H](C)CNc1nccc(-c2cn(C(C)C)nc2-c2cc(Cl)cc(NS(C)(=O)=O)c2F)n1 [encorafenib]
Method in brief: as §1

[10] = compound: COC(=O)[C@H](CCSC)NC(=O)C1=C(C=C(C=C1)NC[C@H](CS)N)C2=CC=CC=C2
Method in brief: as §1

UniProt O95602, sequence (O95602 whole entry, looked up): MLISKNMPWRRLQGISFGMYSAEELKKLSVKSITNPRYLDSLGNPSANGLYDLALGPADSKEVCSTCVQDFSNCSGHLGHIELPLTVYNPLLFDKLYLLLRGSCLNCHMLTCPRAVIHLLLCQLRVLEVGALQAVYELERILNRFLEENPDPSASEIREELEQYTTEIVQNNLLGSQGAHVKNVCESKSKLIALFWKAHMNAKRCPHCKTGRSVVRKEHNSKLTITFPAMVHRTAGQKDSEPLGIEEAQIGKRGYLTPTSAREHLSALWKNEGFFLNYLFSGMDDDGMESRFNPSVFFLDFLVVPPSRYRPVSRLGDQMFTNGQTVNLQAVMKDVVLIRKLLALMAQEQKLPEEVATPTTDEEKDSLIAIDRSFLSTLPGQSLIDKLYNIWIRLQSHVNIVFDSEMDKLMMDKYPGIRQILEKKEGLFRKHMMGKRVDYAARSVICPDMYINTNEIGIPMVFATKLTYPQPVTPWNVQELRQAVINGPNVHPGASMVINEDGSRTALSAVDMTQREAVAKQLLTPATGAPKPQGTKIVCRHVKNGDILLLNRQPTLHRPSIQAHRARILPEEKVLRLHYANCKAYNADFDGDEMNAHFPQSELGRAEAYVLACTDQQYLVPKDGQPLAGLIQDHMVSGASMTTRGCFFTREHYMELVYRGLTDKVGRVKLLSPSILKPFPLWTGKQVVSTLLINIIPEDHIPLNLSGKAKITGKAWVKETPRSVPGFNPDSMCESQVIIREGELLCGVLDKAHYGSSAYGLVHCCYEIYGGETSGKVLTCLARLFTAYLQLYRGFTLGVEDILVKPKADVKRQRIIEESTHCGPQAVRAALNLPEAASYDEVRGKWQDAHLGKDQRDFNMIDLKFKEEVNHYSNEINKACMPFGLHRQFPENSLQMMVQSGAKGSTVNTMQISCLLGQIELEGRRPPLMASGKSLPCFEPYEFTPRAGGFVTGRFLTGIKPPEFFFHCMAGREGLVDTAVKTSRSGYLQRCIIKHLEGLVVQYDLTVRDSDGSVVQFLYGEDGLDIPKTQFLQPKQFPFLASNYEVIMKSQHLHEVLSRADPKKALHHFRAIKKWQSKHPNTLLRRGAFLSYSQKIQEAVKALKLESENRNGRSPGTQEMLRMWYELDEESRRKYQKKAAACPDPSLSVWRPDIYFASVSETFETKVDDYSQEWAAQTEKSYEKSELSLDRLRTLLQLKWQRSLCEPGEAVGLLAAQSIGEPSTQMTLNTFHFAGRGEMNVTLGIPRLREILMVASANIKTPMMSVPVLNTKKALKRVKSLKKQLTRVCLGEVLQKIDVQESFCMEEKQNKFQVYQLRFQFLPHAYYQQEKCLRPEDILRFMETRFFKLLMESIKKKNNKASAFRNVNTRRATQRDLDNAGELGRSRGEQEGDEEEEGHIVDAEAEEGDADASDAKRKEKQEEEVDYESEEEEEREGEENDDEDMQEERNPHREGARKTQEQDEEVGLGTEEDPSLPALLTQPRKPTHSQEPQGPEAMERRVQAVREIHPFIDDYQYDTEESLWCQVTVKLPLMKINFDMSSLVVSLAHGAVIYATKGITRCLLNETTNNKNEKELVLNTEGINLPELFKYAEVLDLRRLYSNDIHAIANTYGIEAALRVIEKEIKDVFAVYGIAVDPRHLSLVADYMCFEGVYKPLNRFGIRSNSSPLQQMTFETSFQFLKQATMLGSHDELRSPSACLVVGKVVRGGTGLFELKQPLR
UniProt Q29RF7, sequence (Q29RF7 whole entry, looked up): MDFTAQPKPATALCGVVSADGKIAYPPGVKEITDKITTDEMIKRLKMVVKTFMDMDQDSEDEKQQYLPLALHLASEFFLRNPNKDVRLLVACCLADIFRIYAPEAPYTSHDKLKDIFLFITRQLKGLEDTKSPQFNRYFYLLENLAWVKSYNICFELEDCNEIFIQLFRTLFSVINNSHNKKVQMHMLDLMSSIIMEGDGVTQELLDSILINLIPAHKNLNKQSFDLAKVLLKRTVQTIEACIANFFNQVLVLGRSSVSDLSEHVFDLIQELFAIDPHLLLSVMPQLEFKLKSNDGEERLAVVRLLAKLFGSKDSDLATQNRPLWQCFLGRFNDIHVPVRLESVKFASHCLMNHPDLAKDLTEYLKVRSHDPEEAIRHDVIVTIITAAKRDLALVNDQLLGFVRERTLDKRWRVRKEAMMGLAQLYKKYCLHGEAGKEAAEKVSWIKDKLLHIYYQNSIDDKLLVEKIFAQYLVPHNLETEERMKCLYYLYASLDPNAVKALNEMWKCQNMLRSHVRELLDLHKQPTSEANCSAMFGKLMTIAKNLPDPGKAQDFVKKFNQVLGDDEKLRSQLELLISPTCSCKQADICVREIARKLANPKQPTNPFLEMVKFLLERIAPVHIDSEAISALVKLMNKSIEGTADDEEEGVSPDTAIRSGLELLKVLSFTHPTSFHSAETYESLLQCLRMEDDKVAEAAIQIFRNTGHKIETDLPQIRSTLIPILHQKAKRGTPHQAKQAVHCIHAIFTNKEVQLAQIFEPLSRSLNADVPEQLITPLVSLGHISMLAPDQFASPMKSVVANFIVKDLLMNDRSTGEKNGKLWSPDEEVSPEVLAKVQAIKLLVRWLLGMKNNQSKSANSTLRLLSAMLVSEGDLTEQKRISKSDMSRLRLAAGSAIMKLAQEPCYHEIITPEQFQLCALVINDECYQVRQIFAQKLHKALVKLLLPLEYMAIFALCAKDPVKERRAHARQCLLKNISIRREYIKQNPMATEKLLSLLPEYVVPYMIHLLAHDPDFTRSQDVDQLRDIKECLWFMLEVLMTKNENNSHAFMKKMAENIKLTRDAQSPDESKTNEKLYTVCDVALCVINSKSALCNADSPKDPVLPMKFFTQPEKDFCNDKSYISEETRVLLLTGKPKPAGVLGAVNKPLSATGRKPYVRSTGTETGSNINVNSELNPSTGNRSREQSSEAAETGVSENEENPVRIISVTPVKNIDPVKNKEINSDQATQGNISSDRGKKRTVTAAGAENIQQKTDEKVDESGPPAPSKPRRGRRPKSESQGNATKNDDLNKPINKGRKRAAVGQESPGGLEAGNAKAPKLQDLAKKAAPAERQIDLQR
UniProt O75340, sequence (O75340 whole entry, looked up): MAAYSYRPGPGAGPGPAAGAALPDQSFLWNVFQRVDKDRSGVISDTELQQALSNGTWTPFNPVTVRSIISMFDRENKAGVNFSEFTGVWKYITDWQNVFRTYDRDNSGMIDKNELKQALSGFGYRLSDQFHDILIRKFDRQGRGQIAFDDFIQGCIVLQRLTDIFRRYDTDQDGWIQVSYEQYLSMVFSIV
UniProt P50897, sequence (P50897 whole entry, looked up): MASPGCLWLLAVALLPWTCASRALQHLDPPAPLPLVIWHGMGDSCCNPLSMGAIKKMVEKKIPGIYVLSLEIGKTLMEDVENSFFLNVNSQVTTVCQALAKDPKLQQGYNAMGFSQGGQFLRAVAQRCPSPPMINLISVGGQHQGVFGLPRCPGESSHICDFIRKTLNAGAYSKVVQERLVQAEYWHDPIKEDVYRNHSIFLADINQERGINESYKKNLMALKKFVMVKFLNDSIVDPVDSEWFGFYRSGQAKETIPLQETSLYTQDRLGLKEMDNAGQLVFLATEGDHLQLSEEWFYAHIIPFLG
UniProt O95997, sequence (O95997 whole entry, looked up): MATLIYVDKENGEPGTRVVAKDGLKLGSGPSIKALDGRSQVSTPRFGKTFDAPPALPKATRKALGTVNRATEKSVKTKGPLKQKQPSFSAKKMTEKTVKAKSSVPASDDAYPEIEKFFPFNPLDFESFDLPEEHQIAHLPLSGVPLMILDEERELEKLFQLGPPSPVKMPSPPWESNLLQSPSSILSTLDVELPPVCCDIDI
UniProt O00408, sequence (O00408 whole entry, looked up): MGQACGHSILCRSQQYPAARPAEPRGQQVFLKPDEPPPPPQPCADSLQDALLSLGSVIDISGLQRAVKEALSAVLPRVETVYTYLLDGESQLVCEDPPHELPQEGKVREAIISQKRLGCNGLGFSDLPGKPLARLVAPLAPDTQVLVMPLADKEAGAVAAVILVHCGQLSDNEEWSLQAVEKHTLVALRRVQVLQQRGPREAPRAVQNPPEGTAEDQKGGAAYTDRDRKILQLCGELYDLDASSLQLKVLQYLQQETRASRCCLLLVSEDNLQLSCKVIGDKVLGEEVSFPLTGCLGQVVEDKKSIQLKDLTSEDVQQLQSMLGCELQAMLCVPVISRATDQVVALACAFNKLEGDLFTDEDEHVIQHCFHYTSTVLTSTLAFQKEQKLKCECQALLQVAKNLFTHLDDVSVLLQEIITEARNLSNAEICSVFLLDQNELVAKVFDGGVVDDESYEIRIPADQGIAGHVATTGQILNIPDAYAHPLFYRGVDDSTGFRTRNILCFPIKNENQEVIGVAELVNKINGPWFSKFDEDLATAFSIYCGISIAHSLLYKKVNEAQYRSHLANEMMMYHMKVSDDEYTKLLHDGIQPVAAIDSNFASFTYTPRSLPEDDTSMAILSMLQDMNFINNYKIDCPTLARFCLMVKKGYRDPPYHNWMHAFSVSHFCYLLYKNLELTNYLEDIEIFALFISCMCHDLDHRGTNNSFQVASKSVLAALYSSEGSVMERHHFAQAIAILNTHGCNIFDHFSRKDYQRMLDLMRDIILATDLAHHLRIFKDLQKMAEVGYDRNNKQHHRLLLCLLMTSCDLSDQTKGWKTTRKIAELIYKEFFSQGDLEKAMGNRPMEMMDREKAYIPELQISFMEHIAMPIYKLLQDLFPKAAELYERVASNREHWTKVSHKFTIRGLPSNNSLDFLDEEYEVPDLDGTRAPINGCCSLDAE
UniProt O43741, sequence (O43741 whole entry, looked up): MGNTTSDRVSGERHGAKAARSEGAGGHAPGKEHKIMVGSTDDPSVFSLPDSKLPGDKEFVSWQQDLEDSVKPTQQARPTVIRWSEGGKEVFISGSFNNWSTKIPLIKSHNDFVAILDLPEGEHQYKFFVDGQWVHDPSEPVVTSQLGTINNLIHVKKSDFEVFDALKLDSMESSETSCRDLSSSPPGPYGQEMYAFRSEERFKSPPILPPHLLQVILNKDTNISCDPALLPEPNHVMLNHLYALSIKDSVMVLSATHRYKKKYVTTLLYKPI

Row | Target | log2 fold change [1] | log2 fold change (volasertib) | log2 fold change [2] | log2 fold change (epoxomicin) | log2 fold change [3] | log2 fold change [4] | log2 fold change [5] | log2 fold change (rosiglitazone) | log2 fold change [6] | log2 fold change [7] | log2 fold change (saracatinib) | log2 fold change (sotrastaurin) | log2 fold change (alvocidib) | log2 fold change (Tubastatin A) | log2 fold change [8] | log2 fold change (defactinib) | log2 fold change (rucaparib) | log2 fold change [9] | log2 fold change (encorafenib) | log2 fold change [10]
1 | PTTG1 (UniProt O95997) | 0.105 | 0.124 | 0.008 | 0.293 (active) | 0.008 | 0.057 | -0.02 | 0.008 | 0.008 | -0.092 | -0.061 | -0.004 | 0.004 | 0.141 | -0.145 | -0.029 | -0.145 | -0.088 | -0.001 | 0.031
2 | PDS5A (UniProt Q29RF7) | -0.213 | -0.447 | 0.137 | 0.29 | -0.086 | 0.012 | -0.107 | 0.246 | 0.042 | -0.203 | -0.094 | -0.62 (active) | -0.122 | -0.235 | 0.051 | -0.045 | -0.025 | 0.053 | 0.028 | 0.006
3 | POLR1A (UniProt O95602) | 0.059 | 0.071 | -0.26 | -0.037 | 0.063 | -0.066 | -0.086 | 0.015 | 0.056 | 0.054 | -0.027 | -0.151 | -0.06 | 0.148 | -0.138 | -0.011 | 0.064 | -0.089 | -0.015 | 0.115
4 | PIK3C3 (UniProt Q8NEB9) | 0.16 | 0.153 | 0.023 | -0.071 | 0.044 | -0.117 | -0.03 | -0.022 | 0.025 | 0.015 | -0.007 | -0.039 | 0.044 | 0.027 | -0.003 | -0.012 | 0.25 | 0.002 | 0.05 | -0.018
5 | PPIL4 (UniProt Q8WUA2) | -0.024 | -0.253 (active) | 0.043 | 0.011 | -0.051 | 0.047 | 0.007 | -0.03 | 0.022 | -0.098 | -0.012 | -0.072 | -0.071 | -0.005 | -0.123 | -0.108 | 0.07 | 0.024 | 0.086 | -0.031
6 | PRPF38B (UniProt Q5VTL8) | -0.152 | -0.231 | 0.015 | -0.002 | -0.012 | -0.02 | -0.01 | 0.009 | 0.018 | -0.073 | 0.011 | -0.006 | -0.073 | -0.027 | -0.287 (active) | -0.27 (active) | -0.08 | -0.039 | 0.015 | 0.044
7 | PDE2A (UniProt O00408) | -0.031 | -0.107 | 0.016 | -0.087 | 0.061 | -0.082 | 0.027 | -0.004 | 0 | -0.091 | -0.011 | -0.005 | -0.003 | 0.208 | 0.01 | -0.094 | -0.051 | -0.065 | -0.064 | -0.042
8 | PRKAB2 (UniProt O43741) | 0.085 | -0.185 | 0.022 | 0.205 | 0.013 | -0.089 | 0.067 | 0.044 | 0.043 | -0.247 | -0.064 | -0.077 | -0.094 | 0.039 | -0.159 | -0.084 | -0.371 | -0.022 | 0.118 | -0.036
9 | PRIM2 (UniProt P49643) | -0.119 | -0.285 (active) | 0.147 | 0.02 | -0.041 | -0.07 | 0.076 | 0.065 | 0.013 | -0.131 | -0.013 | -0.192 | -0.132 | 0.024 | 0.009 | -0.127 | 0.001 | 0.018 | 0.052 | -0.055
10 | POLR2A (UniProt P24928) | 0.093 | -0.034 | 0.006 | 0.004 | -0.058 | 0.022 | 0.041 | 0.007 | -0.052 | 0.156 | -0.012 | 0.034 | 0.329 (active) | -0.012 | -0.035 | 0.241 | 0.126 | 0.025 | 0.027 | -0.07
11 | PDCD6 (UniProt O75340) | -0.157 | -0.283 (active) | -0.006 | 0.031 | -0.005 | -0.01 | 0.007 | 0.025 | -0.041 | -0.057 | 0.038 | -0.014 | -0.003 | 0.001 | 0.026 | -0.017 | -0.048 | -0.153 | 0.002 | 0.004
12 | PRPF40A (UniProt O75400) | -0.036 | -0.216 | 0.089 | 0.022 | -0.096 | 0.065 | 0.036 | 0.041 | 0.074 | -0.04 | -0.026 | -0.099 | -0.171 | 0.103 | -0.197 | -0.219 | 0.029 | -0.03 | 0.026 | -0.024
13 | PARL (UniProt Q9H300) | -0.059 | -0.008 | -0.009 | -0.076 | 0.031 | -0.062 | -0.035 | 0.035 | -0.004 | -0.134 | 0.056 | 0.019 | 0.026 | -0.053 | 0.025 | -0.011 | -0.005 | -0.052 | 0.029 | 0.015
14 | PPT1 (UniProt P50897) | -1.41 (active) | -1.9 (active) | -0.041 | 0.014 | 0.015 | 0.01 | -0.009 | -0.008 | -0.035 | -0.925 (active) | -0.007 | 0.029 | 0.005 | -0.038 | 0.024 | 0.024 | 0.047 | -0.019 | -0.023 | -0.002
15 | PDS5B (UniProt Q9NTI5) | -0.004 | 0.024 | 0.12 | 0.105 | -0.113 | 0.103 | 0.079 | 0.035 | 0.131 | -0.41 | -0.134 | 0.039 | -0.097 | 0.14 | -0.169 | -0.101 | -0.088 | 0.014 | 0 | 0.032
16 | PCID2 (UniProt Q5JVF3) | -0.032 | 0.016 | 0.072 | 0.027 | -0.149 | 0.035 | -0.021 | 0.064 | 0.055 | -0.086 | -0.164 | -0.22 | 0.012 | 0.006 | -0.033 | -0.281 | 0.051 | 0.008 | -0.036 | -0.101
